Sa ugtP lethal = compounds lethal to S. aureus RN4220 ugtP deletion mutant; OD600 growth, 16 h; growth inhibition, % (no concentration beside the values); 0.54% of 330,000 active; AID 1259309; in the data active = growth inhibition above about 68%;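 also: plate controls were untreated wells for no effect and antibiotic for full effect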
PrPC surface inh = reduces human prion protein on the cell surface. inhibition, % at 13.8 µM. 0.43% of 370,000 active. cell surface PrPC, TR-FRET read-out; in the data active = inhibition above about 24%; also: 0% = median of the test wells and 100% = reference compound wells
BJeLR viability = BJeLR cell viability loss | BJeLR (HRASV12) viability, CellTiter-Glo ATP luminescence, 48 h | inhibition, % (no concentration beside the values) | 0.17% of 300,000 active; in the data active = inhibition above about 50%
Sa RN4220 lethal = kills Staphylococcus aureus RN4220; S. aureus RN4220 growth, OD600, 16 h; inhibition, % (no concentration beside the values); 0.33% of 330,000 active; AID 1259311; in the data active = inhibition above about 85%;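 also: plate controls were untreated cells for no effect and reference antibiotic for full effect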
PrPC confirm = cell surface PrPC inhibition, TR-FRET confirmation | shares compounds with PrPC surface inh | inhibition, % at 13.8 µM | cell surface PrPC level | 65% of 1,500 active; in the data active = inhibition above about 25%
LD9 cytotox = kills or reduces viability of LD9 cells in PrPc counter-screen | shares compounds with PrPC surface inh | LD9 cells cytotoxicity, luminescence viability | inhibition, % at 13.8 µM | 29% of 1,500 active; in the data active = inhibition above about 9.5%
Numbers without * were called inactive; . = not tested or not shown. Only some compounds are listed: those with a hit (about 0.95% of all), similar ones and a draw of the others.

SMILES	Sa ugtP lethal	PrPC surface inh	BJeLR viability	Sa RN4220 lethal	PrPC confirm	LD9 cytotox
CCOC(=O)c1c(-c2ccc(C)s2)csc1N	4	70*	2	3	54*	-2
C[C@]12CCC3C(CC[C@]4(O)CC(O)CC[C@]34C=O)[C@@]1(O)CCC2C1=CC(=O)OC1 (some centres not stated)	9	.	.	4	.	.
CCOc1ccc(N2C(=O)CC(Sc3nc(-c4cccs4)cc(C(F)(F)F)c3C#N)C2=O)cc1 (configuration not stated)	-14	25*	-5	-9	11	-4
O=[N+]([O-])c1ccc(O)c(C=Nn2c(CO)nc3ccccc32)c1	74	.	.	81	.	.
O=C(NCc1ccc(Cl)cc1)c1cccc(NC(=O)c2ccccc2)c1	-20	32*	-26	-2	27*	-2
CNC(=O)[C@@H](NC(=O)[C@H](CC(C)C)[C@H](O)C(=O)NO)C(C)(C)C	.	61*	.	.	65*	-3
Fc1cccc(C=Nn2c(C3CCCCC3)n[nH]c2=S)c1	-14	.	.	5	.	.
O=C(CSc1nnc(COc2ccc(Cl)cc2)n1Cc1ccco1)Nc1ccc2c(c1)OCO2	.	25*	.	.	22	3
COc1cc(/C=C(\C#N)C(N)=O)ccc1OS(=O)(=O)c1ccc(C)cc1	-3	-2	7	4	.	.
CC(C)CCCCCCCCCCCCC(=O)NCC(=O)NC1C(C)OC(Nc2ncnc3nc[nH]c23)C(O)C1O (configuration not stated)	.	25*	.	.	79*	33*
Brc1ccc(C=NNc2ccccn2)cc1	-8	.	.	-2	.	.
CC(C)[C@@H](NC(=O)OC(C)(C)C)c1cc(C(=O)c2c(-c3ccccc3)[nH]c3ccccc23)c(N)s1	.	41*	.	.	30*	-10
CCOc1ccc(-n2c(-c3ccccc3)c[n+]3c2CCCCC3)cc1	8	22	12	4	.	.
CCOc1ccc(NC(=O)CCSc2ccc3ccccc3n2)cc1	39	62*	-10	2	60*	3
Cc1nc(Nc2ncc(C(=O)Nc3c(C)cccc3Cl)s2)cc(N2CCN(CCO)CC2)n1	.	25*	.	.	19	1
Cc1nn(-c2ccccc2)c(C)c1C=NNC(=O)c1ccccc1NS(=O)(=O)c1cccs1	-4	.	.	18	.	.
Cc1onc(-c2ccccc2)c1C(=O)NN=Cc1ccc([N+](=O)[O-])c(O)c1	2	.	.	20	.	.
Cc1nn(-c2ccccc2)c(N2CCCC2)c1C=NNC(=O)c1cccc(S(=O)(=O)Nc2ccc(Cl)cc2)c1	-28	.	.	-3	.	.
O=C(CSc1ccc2ccccc2n1)N/N=C/c1ccc(O)cc1	.	25*	-9	.	23	1
O=[N+]([O-])c1cccnc1S(=O)(=O)c1ccccc1	.	38*	-1	.	-7	98*
COc1ccc(NC(=O)C2CC=CC3CCN(Cc4ccc(Cl)c(Cl)c4)C(=O)C32)cc1 (configuration not stated)	6	.	.	-3	.	.
Cc1cccc(S(=O)(=O)N2CCC[C@H]2C(=O)N2CCC[C@@H]2C(=O)NCc2ccccc2)c1	.	0	.	.	.	.
CC(C)C(CO)Nc1nc(Nc2ccc(Cl)c(C(=O)O)c2)c2ncn(C(C)C)c2n1 (configuration not stated)	7	.	.	3	.	.
COC(=O)C1=C(c2ccc(F)cc2OCc2ccccc2)CC2CCC1N2C(=O)NCc1ccccc1Cl (configuration not stated)	-1	.	.	-11	.	.
O=C(O)c1ccc(C=NNc2ccc(C(F)(F)F)cn2)cc1	1	.	.	1	.	.
SMILES	Sa ugtP lethal	PrPC surface inh	BJeLR viability	Sa RN4220 lethal	PrPC confirm	LD9 cytotox
C=CCNC(=O)c1ccc(Cn2c(=S)[nH]c3cc4c(cc3c2=O)OCO4)cc1	-9	54*	2	2	35*	8
O=C(NN=Cc1cccc(C(F)(F)F)c1)c1ccc(O)cc1	7	.	.	1	.	.
COc1ccc(Cn2c(-c3ccccc3C)nc3c(c(=O)c4ccccc4n3C)c2=O)cc1	-2	53*	6	6	9	-1
CCO[C@H]1OC(C(=O)Nc2ccccc2)=C[C@@H](c2ccc(C(F)(F)F)cc2)[C@@H]1CCCO	.	31*	-4	.	6	-3
CC(=O)NC(c1cccc([N+](=O)[O-])c1)c1ccc2cccnc2c1O (configuration not stated)	.	40*	35	.	37*	38*
O=C(CSc1cnc2ccccc2n1)NC1CCCC1	-3	33*	-4	2	40*	-1
Cc1ccc(NS(=O)(=O)c2cc(C(=O)NCc3ccccn3)ccc2Cl)cc1C	10	47*	-6	1	60*	6
S=c1nc(-c2ccccc2)n(CCCn2ccnc2)c2c1CCCC2	13	47*	-9	1	46*	-2
O=C(NNc1ccccc1Br)C(O)(c1cccc(C(F)(F)F)c1)c1cccc(C(F)(F)F)c1	3	30*	4	24	6	1
CCOc1c(OC(C)=O)ccc(/C=C/c2ccc3cccc(OC(C)=O)c3n2)c1[N+](=O)[O-]	-11	.	0	4	.	.
CS(=O)(=O)Nc1ccccc1C(=O)N1CCOCC1	5	34*	4	7	9	-5
COc1ccc(C=NNC(=O)c2ccco2)cc1Cn1nc(C)c([N+](=O)[O-])c1C	3	.	.	11	.	.
CCC(=O)N1CCN(c2nc(CC)nc3sc4c(c23)CCCC4)CC1	12	-8	0	5	.	.
Cc1cccc(CC(=O)NCCn2c(C)cc3ccccc32)c1	-5	27*	12	-6	8	-4
Cc1cc2ccccc2n1CCNC(=O)C(C)Oc1ccccc1 (configuration not stated)	4	41*	10	26	30*	-4
O=C(Oc1cccc2cccnc12)c1ccco1	5	-5	6	0	.	.
CC(=O)N=c1sc2ccccc2n1C	3	2	3	7	.	.
Cc1ccnc2c1ccc1cccnc12	6	35*	.	-6	38*	35*
CC(=NNC(=O)CNC(=O)CCc1ccccc1)c1ccc(Cl)c(Cl)c1	-13	.	.	-5	.	.
O=C(NN=Cc1ccc(Cl)cc1)c1cc2c(s1)-c1ccccc1CC2	-20	.	.	-14	.	.
Cc1cccc(NC(=S)NCc2ccc3c(c2)cc(C)n3C)c1C	-13	28*	-5	-5	5	1
COc1ccc2nc(-n3c(C)ccc3C)sc2c1	30	-2	2	12	.	.
O=C(NN=Cc1c[nH]c2ccccc12)c1cc(-c2cccc3ccccc23)n[nH]1	-5	.	.	-10	.	.
CCn1c(C)nc2cc(C(=O)NN=Cc3ccc(OC)cc3)ccc21	-4	.	.	0	.	.
CCOC1OC(C(=O)NC2CC2)=CC(C)C1CCCO (configuration not stated)	2	.	.	6	.	.
SMILES	Sa ugtP lethal	PrPC surface inh	BJeLR viability	Sa RN4220 lethal	PrPC confirm	LD9 cytotox
Fc1ccc2[nH]c3c(N4CCc5ccccc5C4)ncnc3c2c1	-23	26*	7	-2	35*	20*
CC1CN(c2ccc(Cl)cc2)c2nc3c(c(=O)[nH]c(=O)n3C)n2C1 (configuration not stated)	16	38*	-7	7	2	-3
O=C(O)CSc1ncnc2sc3c(c12)CCC3	8	47*	-1	8	50*	-5
Cc1ccc(C=NNC(=O)c2ccncc2)s1	8	.	.	0	.	.
CCCC1CCC(c2ccc(C(N)=O)cc2)CC1 (configuration not stated)	26	4	0	14	.	.
Cc1noc(C)c1NC(=O)Nc1cccc2c1OC(CN(C)C(=O)Nc1ccccc1)C(C)CN(C(C)CO)C2=O (configuration not stated)	-7	.	.	1	.	.

Compound activity from PubChem BioAssay.
